Test [1] concerns the target T1, Aspartate--tRNA(Asp/Asn) ligase (Mycobacterium tuberculosis (strain ATCC 25618 / H37Rv)) (UniProt P9WFW3). Also: in the data most compounds retested in dose-response had high values.
T1 sequence (whole entry): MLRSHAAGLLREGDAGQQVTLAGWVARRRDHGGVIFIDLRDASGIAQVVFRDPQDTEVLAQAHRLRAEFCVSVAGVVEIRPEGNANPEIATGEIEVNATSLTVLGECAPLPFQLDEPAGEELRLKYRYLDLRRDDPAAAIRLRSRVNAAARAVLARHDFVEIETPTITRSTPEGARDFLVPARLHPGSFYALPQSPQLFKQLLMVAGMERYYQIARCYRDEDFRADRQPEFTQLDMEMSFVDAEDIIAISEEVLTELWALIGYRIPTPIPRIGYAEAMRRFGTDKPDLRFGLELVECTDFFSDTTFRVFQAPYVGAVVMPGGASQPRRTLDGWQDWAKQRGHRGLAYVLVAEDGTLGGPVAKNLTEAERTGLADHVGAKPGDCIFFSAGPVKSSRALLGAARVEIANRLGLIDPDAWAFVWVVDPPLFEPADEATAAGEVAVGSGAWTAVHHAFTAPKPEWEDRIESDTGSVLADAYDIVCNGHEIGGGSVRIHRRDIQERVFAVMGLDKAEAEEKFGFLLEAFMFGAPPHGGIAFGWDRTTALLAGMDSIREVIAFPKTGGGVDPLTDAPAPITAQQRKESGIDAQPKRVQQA
As to the kind of experiment: Assay for Asp RNA synthetase-1 from Mycobacterium tuberculosis. It counts as functional. On the set-up: scale not given: direction of the effect not stated beside the values. The conditions noted are these: 30 µM.

Test [2] deals with Shiga toxin 2 (Escherichia coli O157:H7) (UniProt P09385+P09386). As to the kind of experiment: E. coli 0.157:H7 Shiga Toxin SOP - stx2 screening assay. Conditions: 30 µM. It counts as functional. More on the design: scale not given: direction of the effect not stated beside the values.

For `Cc1nc(CN2CCCN(CCOc3cccc(C#N)c3)CC2)no1`, the Percent Effect is 5.09% in test [1] and 19.3% in test [2].
On to `COc1cc(/C=C/c2ncc(C(=O)O)s2)cc(Cl)c1O`, for which the Percent Effect is -0.0437% in test [1] and -52.2% in test [2].
On to `O=C(c1cccc(F)c1)N1CCOC(c2nc(-c3ncccn3)no2)C1` (centres undefined), for which the Percent Effect in test [1] was -5.54%; in test [2], 3.39%.
On the same counts, the results for `Fc1ccc(CCN2CCC(c3nnc(-c4cccnc4)o3)CC2)cc1` are 4.51% and -76.7%.
On to `Cc1nccn1C1CCCN(C(=O)COCC(F)(F)F)C1` (centres undefined), for which the values for the Percent Effect in test [1] and in test [2] were -1.01% and -10.2%, respectively.
With `c1csc(CN2CCO[C@H]3[C@H](OCCN4CCCC4)CC[C@@H]32)n1`, the Percent Effect in test [1] is 2.94%; in test [2] it was -36.8%.
On the same counts, the results for `CCCN1CCC(NC(=O)NCCc2nc(CC)c(C)s2)CC1` are -5.93% and 19.2%.
In the case of `COc1cc(C)nc(N2CCN(C(=O)COCC(F)(F)F)CC2)n1`, the Percent Effect in test [1] was -2.06%; in test [2] it was -20.7%.
As to `COc1ccc(OCC(=O)NC(C)c2ccccc2)c(C(=O)O)c1` (centres undefined), the Percent Effect in test [1] is -1.11%; in test [2], -9.07%.
The like results for `COCCc1noc(CN2CCCC2c2c(C)nn(C)c2C)n1` (centres undefined) were, in that order, -7.13% and 10.3%.
With `Cn1cc(C(=O)N2CCCC(n3cccn3)C2)c2ccccc21` (centres undefined), the Percent Effect in test [1] is -0.132%; in test [2], -6.71%.
Take `CCNC(=O)[C@@H]1C[C@@H](NC(=O)c2cccnc2O)CN1Cc1ccsc1`: the Percent Effect in test [1] was -2.94%; in test [2] it was 19.7%.
Regarding `CCOc1cc(C)nc(N2CCN(C(=O)CC)CC2)n1`, the values for the Percent Effect in test [1] and in test [2] were 0.408% and 12.8%, respectively.
Consider `COc1ccc(F)c(CN2CCC(c3cc(O)nc(C)n3)C2)c1` (centres undefined), for which the Percent Effect is -6.3% in test [1] and -8.55% in test [2].
As for `CC(C)c1nc(N2CC(N3CCCCC3C)C2)c2cnn(C)c2n1` (centres undefined), the Percent Effect in test [1] was -2.71%; in test [2], -37.8%.
Turning to `O=C(NCc1cc(=O)n2c(n1)CN(CC1CCOC1)CCC2)C1CC1` (centres undefined), the Percent Effect in test [1] was -1%; in test [2] it was -24.3%.
As to `N#Cc1ccc(CNC(=O)NC2CCN(CC(F)F)CC2)cc1`, the Percent Effect in test [1] was -4.22%; in test [2] it was -8.96%.

The record behind these values is ChEMBL document CHEMBL3988442, “University of Dundee, Small-Polar-MMV Screening Library” (2021).
